Pf growth 48h: P. falciparum growth inhibition at 48 hours (one generation) | P. falciparum luciferase growth in erythrocytes, 48 h | Potency, µM (top dose mostly 28.7 µM), hits mostly inhibitors | 310,000 compounds, 5.9% hits | AID 504832
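Compounds are pin-transferred into medium, infected erythrocytes (2% hematocrit, 0.1% parasitemia final) are added, and plates sit one parasite generation at 37 C in 5% CO2. Detection reagent is then added and luminescence measured.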
HCV inhibitor: blocks hepatitis C virus; 340,000 compounds, 3.4% hits; AID 651820; Huh7.5.1 HCVcc-Cre infection, luciferase reporter, 44 h; Potency, µM (highest dose often 41.8 µM), usual class: inhibitors
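Luciferase read-out (15 sec integration) after a 15 min room-temperature substrate step quantifies HCVcc-Cre infection. Cells, 1,000 per well, had compound added 4 h post-plating, then virus at ~0.5 moi, and were cultured 44 h.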
Pf growth 96h: P. falciparum growth inhibition at 96 hour, primary screen for plastid delayed-death inhibitors. AID 504834. Potency, µM (series often up to 28.7 µM), most hits filed as inhibitors. 320,000 compounds, 6.9% hits. P. falciparum luciferase reporter growth, 96 h
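Infected RBCs, 2% Hct / 0.05% parasitemia final; luciferase-reporter P. falciparum; cpd 96 h, 37 C, 5% CO2; luciferase detection reagent; luminescence.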
Shiga toxin inh: Shiga toxin inhibition; Vero cells, Shiga toxin protein synthesis inhibition reporter; inhibition, % at 38.7 µM; 290,000 compounds, 9.2% hits; in the data active = inhibition mostly above about 28%, no sharp cut-off; inactive = mostly below about 43%
HCMV antiviral: blocks human cytomegalovirus replication | HFF cells, HCMV-luciferase reporter, 72 h; hits give low values | activity change, negative = inhibition, % at 57.5 µM | 410,000 compounds, 4.5% hits | AID 1259415; in the data active = activity change below about -60%; inconclusive = no clear call, values can overlap the other calls; inactive = above about -39%
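Screen run at 2 compound doses on HFFs infected with reporter HCMV, MOI 1 PFU/cell. Luciferase activity from cell lysates at 72 h post infection gave inhibition relative to buffer-only and Salinomycin wells.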
Cycloheximide cs: counter-screen hit for Shiga toxin inhibitors, cycloheximide. 300,000 compounds, 12% hits. cell reporter, cycloheximide protein synthesis inhibition counterscreen. max response, %. AID 2314; in the data active = max response mostly above about 13%, no sharp cut-off; inactive = mostly below about 14%; note: read at 38.3 µM for the half of the compounds with a filed dose
Numbers stand for hits. Rows were chosen to be rich in hits. Some 21% of all compounds tested hit in one or more screens of this group. Unless noted, calls come from the whole dose curve; as a rule, active = well fitted inhibition curve with a large enough effect; inconclusive = small, poorly fitted or top-dose-only effect, or another doubt; inactive = no such curve, though single readings can be large or run the other way.

Screening Cc1ccc2cc(C(c3nnnn3C3CCCC3)N3CCN(c4ccccc4)CC3)c(=O)[nH]c2c1 (centres undefined) returned Pf growth 48h inconclusive, HCV inhibitor inactive, Pf growth 96h inconclusive, Shiga toxin inh inactive, HCMV antiviral inactive and Cycloheximide cs inactive.
CCOC(=O)C1CCCCN1Cc1cccc(Oc2ccccc2)c1 (centres undefined) was read as Pf growth 48h inconclusive, HCV inhibitor inactive, Pf growth 96h inconclusive, Shiga toxin inh inactive, HCMV antiviral inactive and Cycloheximide cs inactive.
O=c1cc(-c2ccccc2Cl)oc2ccc([N+](=O)[O-])c(O)c12 was read as Pf growth 48h inactive, HCV inhibitor inactive, Pf growth 96h inconclusive, Shiga toxin inh inactive, HCMV antiviral inactive and Cycloheximide cs inactive.
Cc1cccc(-c2nc3scc(CCNS(=O)(=O)c4ccc(F)cc4C)n3n2)c1 was read as HCMV antiviral inactive.
For Cc1ccc(-c2ccc(CN3C(CC(C)C)C(=O)N(Cc4cn(CCC5OCCO5)nn4)CCS3(=O)=O)cc2)cc1 (centres undefined) the results were HCMV antiviral -101.
`COc1ccc(C(O)c2ncc(-c3ccccc3F)[nH]2)cc1` (centres undefined) gave HCMV antiviral inactive.
COc1ccc(S(=O)(=O)N2CCc3ccccc32)cc1C(=O)OCC(=O)c1c(N)n(C)c(=O)n(C)c1=O was read as Pf growth 48h 4.1µM, HCV inhibitor inconclusive, Pf growth 96h inactive, Shiga toxin inh inactive, HCMV antiviral inactive and Cycloheximide cs inactive.
For Cc1ccc(OCCNC(=O)c2ccc(C)cc2)cc1 the results were Pf growth 48h inactive, HCV inhibitor inactive, Pf growth 96h inconclusive, Shiga toxin inh 79, HCMV antiviral inactive and Cycloheximide cs 46.
`COc1cccc(C=Nc2cccc3c(=O)[nH][nH]c(=O)c23)c1O` gave Pf growth 48h inactive, HCV inhibitor inactive, Pf growth 96h inconclusive, Shiga toxin inh 60, HCMV antiviral inactive and Cycloheximide cs 24.
Screening Cn1c(=O)c2cc(NC(=O)CCc3ccccc3)ccc2n1Cc1cccc(C(F)(F)F)c1 returned HCMV antiviral inactive.
Cc1ccc(C)n1-c1ccc(C(=O)NC2CCN(Cc3ccccc3)CC2)cc1 was read as Pf growth 48h inconclusive, HCV inhibitor inconclusive, Pf growth 96h 12µM, Shiga toxin inh inactive, HCMV antiviral -62 and Cycloheximide cs inactive.
`CNC(=O)c1ccc2c(c1)N=C(C)c1cc(C)ccc1S2` gave HCMV antiviral inactive.
COc1cc(C2C(C(=O)Nc3ccc(C)cc3C)=C(C)Nc3nc(SCc4ccccc4)nn32)cc(OC)c1OC (centres undefined) was read as HCMV antiviral -74.
`Cc1ccc(C)c(NC(=O)Cn2ncc3c([nH]c4ccccc43)c2=O)c1` gave HCMV antiviral inactive.
Screening COC(=O)C1=C(c2ccc(F)cc2OCc2ccccc2)C[C@@H]2CC[C@H]1N2C(=O)NCc1ccc(Br)cc1 returned Pf growth 48h 2.1µM, HCV inhibitor inconclusive, Pf growth 96h inconclusive and HCMV antiviral inactive.
Screening Cc1cccc(C(=O)Nc2cccc(-c3cnc4ccccc4n3)c2)c1 returned Pf growth 48h inconclusive, HCV inhibitor inconclusive, Pf growth 96h inconclusive, Shiga toxin inh inactive, HCMV antiviral inactive and Cycloheximide cs inactive.
Screening CC(C)CC1C(=O)N(Cc2cn(Cc3ccco3)nn2)CCS(=O)(=O)N1Cc1ccc(-c2cccc(N(C)C)c2)cc1 (centres undefined) returned HCMV antiviral -101.
`CC(C)(CNC(=O)c1ccc([N+](=O)[O-])c(Cl)c1)CNC(=O)c1ccc([N+](=O)[O-])c(Cl)c1` gave Pf growth 48h inconclusive, HCV inhibitor inconclusive, Pf growth 96h inconclusive, Shiga toxin inh inactive, HCMV antiviral -97 and Cycloheximide cs inactive.
`CC1=Nc2cc(C(=O)NC3CCCC3)ccc2Sc2ccc(C)cc21` gave HCMV antiviral -93.4.
CCCCCCn1c(=O)n2n(c1=O)C[C@]1(OC(=O)NC3CC3)CN(S(=O)(=O)c3ccc(C)cc3)C[C@]1(O)C2 was read as HCMV antiviral inactive.
`CC1CC(C)(C)NCc2ccccc21` (centres undefined) gave Pf growth 48h inactive, HCV inhibitor inactive, Pf growth 96h 9.3µM, Shiga toxin inh inactive, HCMV antiviral inactive and Cycloheximide cs inactive.
`CCN(C(=O)COC(=O)c1cc(-c2cccs2)nc2ccccc12)C1CCS(=O)(=O)C1` (centres undefined) gave Pf growth 48h inactive, HCV inhibitor 11µM, Pf growth 96h inactive, Shiga toxin inh inactive, HCMV antiviral inactive and Cycloheximide cs inactive.
Screening CC(C)(Cc1c[nH]c2ccccc12)NCC(O)COc1ccccc1C#N (centres undefined) returned Pf growth 48h 17µM, Pf growth 96h 7.6µM, Shiga toxin inh inactive and Cycloheximide cs inactive.
For COc1ccccc1/C=C/C(=O)OCC(=O)NCc1ccc2c(c1)OCO2 the results were HCV inhibitor inactive and HCMV antiviral inactive.
Screening COc1ccc(-c2cn3c(C)c(C(=O)NC(C)(C)C)sc3n2)cc1 returned Pf growth 48h inactive, HCV inhibitor inconclusive, Pf growth 96h inactive, Shiga toxin inh 41, HCMV antiviral inactive and Cycloheximide cs 30.
COc1ccc(OC)c(C=NN=Cc2cc(OC)ccc2OC)c1 was read as HCMV antiviral inactive.
`COc1ccccc1C(=O)Nc1ccc(S(=O)(=O)N2CCc3ccccc32)cc1` gave HCV inhibitor inactive, Pf growth 96h inconclusive, Shiga toxin inh inactive, HCMV antiviral inactive and Cycloheximide cs inactive.
NC(=O)C1Cc2ccccc2CN1S(=O)(=O)c1ccc(Cl)s1 (centres undefined) was read as Pf growth 48h inactive, HCV inhibitor inactive, Pf growth 96h inactive, Shiga toxin inh inactive, HCMV antiviral inactive and Cycloheximide cs inactive.
O=C(Oc1ccc2ccccc2c1)c1ccccc1 was read as HCV inhibitor inactive, Pf growth 96h inactive, Shiga toxin inh inactive, HCMV antiviral inactive and Cycloheximide cs 22.5.
Screening CCN(CC(=O)Nc1ccc(NC(C)=O)cc1)C(=O)c1ccc(NC2CC2)c([N+](=O)[O-])c1 returned Pf growth 48h inactive, HCV inhibitor inconclusive, Pf growth 96h inactive and HCMV antiviral inactive.
For CCCCn1c(N)c(C(=O)OCC2CCCO2)c2nc3ccccc3nc21 (centres undefined) the results were Pf growth 48h 9.3µM, HCV inhibitor inconclusive, Pf growth 96h inactive, Shiga toxin inh inactive, HCMV antiviral inactive and Cycloheximide cs inactive.
CN(C)C(=O)c1ccc(-n2cccn2)nc1 was read as Pf growth 48h 10µM, HCV inhibitor inactive, Pf growth 96h inactive, Shiga toxin inh inactive, HCMV antiviral inconclusive and Cycloheximide cs inactive.
Screening CC(=O)N1CCc2c(sc(NC(=O)c3ccc4c(c3)OCCO4)c2C#N)C1 returned Pf growth 48h inconclusive, HCV inhibitor 2.8µM, Pf growth 96h inactive, Shiga toxin inh inactive, HCMV antiviral inactive and Cycloheximide cs 13.
`CC(=O)N1N=C(c2cccc([N+](=O)[O-])c2)OC1c1ccc(Cl)cc1Cl` (centres undefined) gave Pf growth 48h inactive, HCV inhibitor 10µM, Pf growth 96h inconclusive, Shiga toxin inh inactive, HCMV antiviral inactive and Cycloheximide cs inactive.

Compound activity as filed in PubChem.
